According to PubChem BioAssay AID1619 (SRMLSC, 2009):
Hit rate of the full screen: of about 220,000 compounds, about 830 (0.38%) were called active.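 How the source made its calls: active means compound inhibiting the enzyme by more than half at any dose during confirmatory dose-response retesting; inconclusive means strong single-dose inhibitors picked by rank but not retested; inactive means the rest.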 Only a sample is shown. Measured potencies and affinities stand elsewhere.

Molecular target: Leucine aminopeptidase (Plasmodium falciparum (isolate 3D7)) (UniProt Q8IL11)
Sequence (Q8IL11 whole entry, looked up): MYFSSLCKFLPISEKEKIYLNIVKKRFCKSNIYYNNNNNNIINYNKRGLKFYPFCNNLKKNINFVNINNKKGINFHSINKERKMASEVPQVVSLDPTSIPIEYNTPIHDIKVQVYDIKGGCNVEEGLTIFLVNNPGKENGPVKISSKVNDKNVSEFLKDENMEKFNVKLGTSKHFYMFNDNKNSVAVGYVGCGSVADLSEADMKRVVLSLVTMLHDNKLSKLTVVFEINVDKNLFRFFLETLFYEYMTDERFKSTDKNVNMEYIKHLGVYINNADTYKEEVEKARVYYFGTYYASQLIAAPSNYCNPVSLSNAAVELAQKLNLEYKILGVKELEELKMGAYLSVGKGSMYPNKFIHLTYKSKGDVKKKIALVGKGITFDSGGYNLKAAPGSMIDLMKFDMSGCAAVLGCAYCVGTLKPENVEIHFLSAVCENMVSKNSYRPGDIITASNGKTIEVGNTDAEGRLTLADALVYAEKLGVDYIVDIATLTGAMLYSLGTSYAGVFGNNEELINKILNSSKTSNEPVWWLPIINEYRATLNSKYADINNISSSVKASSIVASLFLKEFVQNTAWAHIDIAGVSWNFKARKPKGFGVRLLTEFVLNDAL
Experiment: P. falciparum M17LAP inhibitors, primary screen, biochemical, fluorogenic H-Leu-NHMec substrate, 1536-well (AID 1619);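 further: plate controls were full reaction with DMSO carrier for no effect and no enzyme background for full effect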
Settings: recombinant M17LAP, H-Leu-NHMec fluorogenic kinetic assay; at 30 µM; stronger effect = higher value

inhibition, inactive:
COC(=O)c1cc(Cl)c(NC(=O)c2cc3ccccc3o2)cc1OC -2.34%, O=C(c1ccc(Br)cc1)c1cc(-c2ccccn2)c(N2CCOCC2)s1 5.58%, Cc1csc2c(SCC(=O)NNS(=O)(=O)c3cccc(C(F)(F)F)c3)ncnc12 -12.4%, CC1(OC(=O)C2CCCC2)C(=O)C=C2C=C(c3ccsc3)N(c3ccccc3)C=C2C1=O (stereo unspecified) -5.77%, O=C(OCCN1C(=O)c2ccccc2C1=O)c1ccco1 15.3%, COc1ccc(NC(=O)Nc2ccc(C(=O)N3CCOCC3)cc2)c(OC)c1 -5.93%, CCN1CCN(Cc2ccc(NC(=O)Nc3ccccc3)cc2)CC1 50.7%, Cc1ccc(NC(=O)Nc2ccc(C(=O)N3CCOCC3)cc2)cc1 41%, CCN1CCN(Cc2ccc(NC(=O)Nc3ccccc3OC)cc2)CC1 -5.76%, CC(=O)Nc1cccc(C(=O)/C=C/c2ccco2)c1 17.6%, O=C(O)c1ccccc1/C=N/N1CCN(C2c3ccccc3-c3ccccc32)CC1 -1.62%, Brc1ccc(C2=Nn3c(nnc3-c3n[nH]c4c3CCC4)SC2)cc1 6.03%, CCn1c(O)c(N=N)c2ccccc21 12.4%, O=C(N/N=C/c1coc2ccccc2c1=O)c1cc(O)cc(O)c1 29.1%, O=C(N/N=C/c1coc2ccccc2c1=O)c1ccccc1 11.9%, Cc1c(C(=O)N2CCCC2)sc(NC(=O)c2cccc(Cl)c2)c1C#N 18.9%, O=C(COC(=O)c1cccnc1Cl)NCCC1=CCCCC1 3.53%, O=C(CSc1ccccc1C(=O)O)NCc1ccco1 16.5%, O=C(COC(=O)c1cccnc1SCC(=O)NCc1ccccc1)NCc1ccccc1 5.78%, O=C(CSc1ncccn1)NCc1ccc(F)cc1 2.25%, O=C(CSc1ccccc1C(=O)O)NCc1ccccc1 17.3%, Cc1ccc(SCC(=O)NCCC2=CCCCC2)cc1 -5.26%, Cc1cccc2cc(C(c3nnnn3Cc3ccccc3)N3CCN(c4ccccc4)CC3)c(=O)[nH]c12 (stereo unspecified) 2.86%, COc1ccc(N2C(=O)CC(SCCc3nc4ccccc4[nH]3)C2=O)cc1 (stereo unspecified) 5.58%, CC1=C(C(=O)NCc2ccccc2)C(c2cccs2)n2ncnc2N1 (stereo unspecified) -3.95%, O=C(NNC(=S)Nc1ccccc1)Nc1ccccc1 9.53%, N#C/C(=C/c1ccc(N2CCOCC2)o1)C(=O)Nc1ccccc1 11.7%, N#C/C(=C\c1ccc(N2CCOCC2)o1)C(=O)NCCc1ccccc1 10.1%, N#C/C(=C\c1ccc(N2CCOCC2)o1)C(=O)NC1CCCCC1 48.6%, N#C/C(=C\c1ccc(N2CCOCC2)o1)C(=O)NCC1CCCO1 (stereo unspecified) 51%, N#C/C(=C\c1ccc(N2CCOCC2)o1)C(=O)Nc1ccc(O)cc1 43.7%, COCCNC(=O)/C(C#N)=C/c1ccc(C)o1 23.4%, CCN1CCN(Cc2ccc(NC(=O)c3cc(NC(=O)C4=NN(c5ccccc5)C(=O)C4)cc(OC)c3)cc2C(F)(F)F)CC1 6.5%, CCn1c(SCC(=O)OCc2ccccc2)nnc1-c1ccco1 4.57%, CCOC(=O)COc1ccccc1/C=C1/NC(=O)NC1=O -4.69%, CCOC(=O)c1c(C)[nH]c(C(=O)OCC(=O)Nc2ccc(OCC)cc2)c1C -8.26%, COc1ccc(C(C)C)cc1S(=O)(=O)n1ccnc1C -18.1%, COC1=Cc2c(ccc3ccc(=O)oc23)OC1(C)C -5.99%, CC(Sc1nc(-c2ccccc2)cc(=O)[nH]1)C(=O)O (stereo unspecified) 22.4%, CCC(Sc1nc(-c2ccccc2)cc(=O)[nH]1)C(=O)O (stereo unspecified) 10%, COc1cccc(CNC(=O)CN2C(=O)CSc3ccc(S(=O)(=O)N4CCCC4)cc32)c1 1.2%, COc1ccc(C(=O)NCC(=O)OCC(=O)Nc2c(C)n(C)n(-c3ccccc3)c2=O)cc1 5.29%, COc1ccc(CNc2nn[nH]n2)cc1OC 26.5%, c1ccc(COc2ccccc2CNc2nn[nH]n2)cc1 6.74%, COc1ccc(/C=N/NC(=S)N[C@H]2CC3CCC2C3)cc1 (stereo partly specified) 3.46%, COc1ccc(C(=O)Nc2nc3cc(OC)c(OC)cc3c(=O)[nH]2)cc1 0.22%, CC1CCC2(CC1)NC(=O)N(CC(=O)N1CCN(S(=O)(=O)c3ccccc3)CC1)C2=O (stereo unspecified) 5.42%, CS(=O)(=O)CCC(C(=O)N1CCOCC1)N1C(=O)c2cc(Cl)c(Cl)cc2C1=O (stereo unspecified) 6.46%, COc1cccc(Nc2ncnc3c2cnn3C)c1 16.4%, COc1cccc(Nc2ncnc3ccccc23)c1 13.6%, Cc1cccc(Nc2ncnc3ccc(Br)cc23)c1 5.43%, Cc1cccc(Nc2ncnc3ccccc23)c1 19.2%, CCN1C(=O)/C(=C\c2nc3ccccc3c(=O)n2-c2ccccc2)c2ccccc21 -3.98%, CCOC(=O)c1cnc2c(C)c(Cl)ccc2c1Nc1ccc(S(=O)(=O)Nc2ncccn2)cc1 -6.24%, CC(=O)NC(O)C(=O)c1ccco1 (stereo unspecified) 3.51%, C=CCn1c(SCC(=O)Nc2c(C)cccc2C)nnc1-c1ccncc1 -1.77%, COc1ccc(C(=O)COC(=O)C2CCC(=O)N2)cc1 (stereo unspecified) -3.64%, Cc1ccc2nc(SCCC(=O)O)cc(C)c2c1 43.9%, Nc1nc(-c2ccccc2Br)cs1 -3.14%, Cc1cc(C)nc(Nc2n[nH]c(-c3ccccc3Br)n2)n1 -2.55%, CC(C)CC(C(=O)O)N1C(=O)[C@@H]2[C@H](C1=O)[C@@H]1C[C@H]2C(Br)C1Br (stereo partly specified) 42.5%, Cc1[nH]n(-c2ncc(-c3ccccc3)s2)c(=O)c1C(c1ccc(Br)cc1)C(C#N)C#N (stereo unspecified) 6.12%, Cc1[nH]n(-c2ncc(-c3ccccc3)s2)c(=O)c1C(c1ccc(Cl)cc1)C(C#N)C#N (stereo unspecified) 21.9%, O=C(COC(=O)Cc1c[nH]c2ccccc12)Nc1ccccc1 0.86%, CC(C)(C)c1ccc(C(=O)C2CCCN(C(=O)C3CCOCC3)C2)cc1 (stereo unspecified) -15.1%, O=C(CN1CCC(n2nnc3cc(C(F)(F)F)ccc32)CC1)N1CCc2ccccc21 10.6%, O=C(CN1C(=O)c2ccccc2S1(=O)=O)Nc1ccccc1C(=O)NCc1ccco1 23.5%, CC(C)(C)SCCNC(=O)CN1C(=O)c2ccccc2S1(=O)=O 32.2%, COc1ccc(CCNC(=O)CN2C(=O)c3ccccc3S2(=O)=O)cc1 34.7%, O=C(CN1C(=O)c2ccccc2S1(=O)=O)NCCC1=CCCCC1 43.9%, Cc1ccc(SCCNC(=O)CN2C(=O)c3ccccc3S2(=O)=O)cc1 54.1%, Cc1ccc(CSCCNC(=O)CN2C(=O)c3ccccc3S2(=O)=O)cc1 46.9%, Cc1ccc(N(C(C)C(=O)O)S(=O)(=O)c2c(C)[nH]c(=O)[nH]c2=O)cc1 (stereo unspecified) 3.87%, c1ccc(Cn2nnc3c(N4CCc5ccccc54)ncnc32)cc1 -4.35%, CCCNC(=O)NS(=O)(=O)c1cnccc1Sc1ccc(Cl)c(Cl)c1 9.08%, Cc1ccc(NC(=O)Cn2cccc2C2=NC(c3ccccc3)CO2)cc1C (stereo unspecified) -6.31%, COC(=O)CSc1nc2cc3c(cc2cc1C)OCO3 -14.1%, Cc1cc(NC(=O)CCN2C(=O)C3C4CCC(C4)C3C2=O)cc(C)c1Br (stereo unspecified) 3.99%, Cc1c(Br)ccc(NC(=O)CCN2C(=O)C3C4CCC(C4)C3C2=O)c1C (stereo unspecified) 15.8%, O=C(NCc1ccccn1)C(=O)N/N=C/c1ccc2c(c1)OCO2 9.75%, COc1ccc(Nc2ncc3c(n2)CC(c2ccc(OC)cc2)CC3=O)cc1 (stereo unspecified) 0.52%, Nc1nc2c(s1)CC(c1ccccc1)CC2 (stereo unspecified) 18.1%, Nc1nc2c(s1)C(=O)CCC2 12.6%, COc1ccc(C2CC(=O)c3sc(NC(C)=O)nc3C2)cc1 (stereo unspecified) -0.56%, O=C(CSc1ncn(-c2ccccc2)n1)Nc1ccc2c(c1)OCCO2 27.7%, CCc1c(C)nc(SCC(=O)Nc2ccc(Br)cc2)[nH]c1=O 19.5%, CCCC(=O)Nc1nnc(SCC(=O)Nc2ccc3c(c2)OCCO3)s1 -3.46%, Cc1cc(=O)[nH]c(SCC(=O)Nc2ccc3c(c2)OCCO3)n1 36.2%, Nc1nc(SCC(=O)Nc2ccc3c(c2)OCO3)n[nH]1 4.7%, CC(C)C(=O)Nc1nnc(SCC(=O)Nc2ccc3c(c2)OCO3)s1 14.7%, Cc1csc(SCC(=O)Nc2ccc3c(c2)OCCO3)n1 -1.69%, CC(C)c1nc(SCC(=O)Nc2ccc3c(c2)OCCO3)n[nH]1 20.1%, CCc1nc(SCC(=O)N2CCN(c3ccccc3)CC2)c2c(=O)n(C)c(=O)n(C)c2n1 3.46%, O=C(Nc1ccc(S(=O)(=O)NCc2ccco2)cc1)C1CCCCC1 2.33%, CC(=O)c1sc(NC(=O)CCOc2ccccc2)nc1C -0.71%, CCN1CCN(C(=O)CN(C)S(=O)(=O)c2ccc(Cl)cc2)CC1 -6.75%
